The text below walks through data of PubChem BioAssay (EPA / NIEHS).

Structures are written as SMILES. Calls of active or inactive are those of the source. Rule for the calls: active = hit-call score of the fitted dose curve at least 0.9, where 1 is the maximum; inactive = score below 0.9.

Usually AC50 stands for the concentration giving half of the maximal activity seen.

Assay [1] is described as follows: BSK_KF3CT_SRB: Viability Assessment in the BioMAP Diversity Plus: KF3CT Assay (AID 2283069).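 Note: total protein by sulforhodamine B staining as a cytotoxicity measure; read 24 h after compound addition.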 The conditions noted are these: primary human keratinocytes with fibroblasts. The method, boiled down:
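Human primary keratinocyte plus foreskin fibroblast co-culture exposed to chemicals for 24 h. Total protein measured by 0.1% sulforhodamine B staining after 10% TCA fixation, read at 560 nm; bidirectional fitting versus DMSO baseline.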

Read-out in assay [2]: Interleukin-1 alpha (IL1a), IL1A (gene 3552)
The assay can be described thus: BSK_KF3CT_IL1a: BioMAP Diversity Plus: KF3CT Assay for Interleukin-1 alpha (IL1a) Biomarker Activity (AID 2283070). As to conditions: primary human keratinocytes with fibroblasts; actives raise or lower the signal. The method, boiled down:
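Human keratinocyte plus foreskin fibroblast primary co-culture, sampled 24 h after chemical dosing. IL-1a measured by ELISA; responses fitted bidirectionally against DMSO baseline (negative control), so gain or loss of signal both count.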

Read-out in assay [3]: TIMP metallopeptidase inhibitor 2 (TIMP2), TIMP2 (gene 7077)
The assay can be described thus: BSK_KF3CT_TIMP2: BioMAP Diversity Plus: KF3CT Assay for TIMP metallopeptidase inhibitor 2 (TIMP2) Biomarker Activity (AID 2283071). As to conditions: primary human keratinocytes with fibroblasts; actives raise or lower the signal. In outline:
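Co-culture of human primary keratinocytes and foreskin fibroblasts, measured 24 h after chemical dosing. TIMP-2 quantified by ELISA and fitted in both directions relative to DMSO. Cytotoxicity checked in parallel cultures by SRB total-protein staining.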

Read-out in assay [4]: Transforming growth factor beta 1 (TGFb1), TGFB1 (gene 7040)
The assay can be described thus: BSK_KF3CT_TGFb1: BioMAP Diversity Plus: KF3CT Assay for Transforming growth factor beta 1 (TGFb1) Biomarker Activity (AID 2283072). The conditions noted are these: primary human keratinocytes with fibroblasts; actives raise or lower the signal. In outline:
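Human keratinocyte/foreskin fibroblast co-culture; TGF-b1 measured by ELISA 24 h after dosing, fitted bidirectionally versus DMSO. Cytotoxicity checked in parallel cultures by total protein (SRB staining, 560 nm).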

Read-out in assay [5]: C-C motif chemokine 2 (Homo sapiens) (UniProt P13500)
The assay can be described thus: BSK_KF3CT_MCP1: BioMAP Diversity Plus: KF3CT Assay for Monocyte Chemoattractant Protein 1 (MCP1/CCL2) Biomarker Activity (AID 2283073). The conditions noted are these: primary human keratinocytes with fibroblasts; actives raise or lower the signal. In outline: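 Biomarker MCP-1 is measured by ELISA in primary human keratinocytes co-cultured with foreskin fibroblasts, 24 h after chemical treatment; DMSO serves as the negative control and activity baseline.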

Read-out in assay [6]: Matrix Metallopeptidase 9 (MMP9), MMP9 (gene 4318)
The assay is described as follows: BSK_KF3CT_MMP9: BioMAP Diversity Plus: KF3CT Assay for Matrix Metallopeptidase 9 (MMP9) Biomarker Activity (AID 2283074).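 For AC50: MMP9 protein level quantified by ELISA in the co-culture.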 As to conditions: primary human keratinocytes with fibroblasts; actives raise or lower the signal. In outline: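 Keratinocyte plus foreskin fibroblast human primary skin co-culture was dosed with chemical and MMP-9 was quantified by ELISA 24 h later. Bidirectional curve fitting used DMSO as negative control and activity baseline.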

Read-out in assay [7]: urokinase plasminogen activator (uPA), PLAU (gene 5328)
The assay can be described thus: BSK_KF3CT_uPA: BioMAP Diversity Plus: KF3CT Assay for urokinase plasminogen activator (uPA) Biomarker Activity (AID 2283075). As to conditions: primary human keratinocytes with fibroblasts; actives raise or lower the signal. The method, boiled down: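 Human keratinocyte plus foreskin fibroblast primary co-culture exposed to chemical for 24 h. uPA levels were quantified by ELISA, and activity was fitted bidirectionally against a DMSO negative-control baseline.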

Read-out in a further assay: CD40, CD40 (gene 958)
The assay is described as follows: BSK_LPS_CD40: BioMAP Diversity Plus: LPS Assay for CD40 Biomarker Activity (AID 2283076). As to conditions: primary human HUVEC with PBMC; actives raise or lower the signal. In outline:
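Using a multiplexed primary human co-culture (umbilical vein endothelium plus PBMC), CD40 was read by ELISA 24 h after dosing, with cytotoxicity tracked by sulforhodamine B staining of parallel cultures and activity fitted bidirectionally versus DMSO.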

Read-out in assay [8]: E-selectin (Homo sapiens) (UniProt P16581)
The assay can be described thus: BSK_LPS_Eselectin: BioMAP Diversity Plus: LPS Assay for Eselectin Biomarker Activity (AID 2283077). The conditions noted are these: primary human HUVEC with PBMC; actives raise or lower the signal. In outline:
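Dose chemical onto LPS-driven HUVEC/PBMC co-culture; after 24 h, run ELISA for E-selectin; fit up- and down-going responses relative to DMSO control.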

Read-out in assay [9]: Interleukin-8 (IL8), CXCL8 (gene 3576)
The assay is described as follows: BSK_LPS_IL8: BioMAP Diversity Plus: LPS Assay for Interleukin-8 (IL8) Biomarker Activity (AID 2283078). The conditions noted are these: primary human HUVEC with PBMC; actives raise or lower the signal. The method, boiled down:
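In this LPS system, chemical-treated human umbilical vein endothelium/PBMC co-cultures were harvested at 24 h for IL-8 ELISA.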

Chain of E-selectin (Homo sapiens) (P16581 whole entry, looked up): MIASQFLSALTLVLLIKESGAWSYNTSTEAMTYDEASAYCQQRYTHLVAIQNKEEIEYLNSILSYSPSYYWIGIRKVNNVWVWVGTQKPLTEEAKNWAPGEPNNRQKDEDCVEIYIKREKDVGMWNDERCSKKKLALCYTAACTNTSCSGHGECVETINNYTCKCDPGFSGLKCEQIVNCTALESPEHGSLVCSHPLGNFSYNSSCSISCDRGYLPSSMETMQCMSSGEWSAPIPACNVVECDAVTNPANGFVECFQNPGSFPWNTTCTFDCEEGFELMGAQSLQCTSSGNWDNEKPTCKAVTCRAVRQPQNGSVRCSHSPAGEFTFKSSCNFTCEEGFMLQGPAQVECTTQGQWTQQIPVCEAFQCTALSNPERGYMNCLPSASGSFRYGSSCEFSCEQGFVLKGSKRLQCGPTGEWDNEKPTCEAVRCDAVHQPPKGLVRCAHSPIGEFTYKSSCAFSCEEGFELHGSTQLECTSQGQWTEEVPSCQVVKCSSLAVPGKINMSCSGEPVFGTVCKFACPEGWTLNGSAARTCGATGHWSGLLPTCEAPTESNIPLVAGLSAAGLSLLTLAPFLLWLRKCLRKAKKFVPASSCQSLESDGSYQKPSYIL

Take `COC(=O)NS(=O)(=O)c1ccc(N)cc1`: the outcome in [1], in assay [2], in assay [3], in [4], in [5] and in [6] was inactive. Moreover, the outcome was “inactive” in [7]; “inactive” in the assay with CD40, CD40 (gene 958); “inactive” in [8]; “inactive” in [9].

As for `Cc1cnc(C2=NC(C)(C(C)C)C(=O)N2)c(C(=O)O)c1` (stereo unspecified), the result in [1], in assay [2], in assay [3], in assay [5], in [6] and in [7] was inactive. For the same compound, the outcome with CD40, CD40 (gene 958) was “inactive”; in assay [8] it was “inactive”; in assay [9] it was “inactive”.

For the compound `Nc1c(Cl)c(F)nc(OCC(=O)O)c1Cl`, the result in [1], in assay [2], in assay [3], in assay [4], in [5] and in [6] was inactive. Besides, the outcome in [7] is “inactive”; with CD40, CD40 (gene 958), “inactive”; in assay [8], “inactive”; in assay [9] it was “inactive”.

Regarding `CC1(C)C(C(=O)OC(C#N)c2cccc(Oc3ccccc3)c2)C1(C)C` (stereo unspecified), the result in [1], in assay [2], in assay [3], in assay [4], in assay [5] and in [7] was inactive. Also, the result in [8] and in assay [9] was inactive. The AC50 was 5.56 µM (active) in [6] and 12.9 µM (active) with CD40, CD40 (gene 958).

As to `O=P(O)(O)CCCl`, the outcome in assay [1], in [2], in assay [3], in assay [5], in assay [6] and in assay [7] was inactive. The outcome in the assay with CD40, CD40 (gene 958) is “inactive”; in assay [8], “inactive”; in assay [9], “inactive”.

With `O=c1n(Cl)c(=O)n(Cl)c(=O)n1Cl`, the result in [1], in assay [2], in assay [3], in [4], in assay [5] and in assay [6] was inactive. For the same compound, the outcome in assay [7] is “inactive”; with CD40, CD40 (gene 958), “inactive”; in [8], “inactive”; in [9] it was “inactive”.

Turning to `COc1ccc(-c2ccccc2)cc1NNC(=O)OC(C)C`, the result in assay [1], in assay [2], in assay [3], in [4], in [5] and in [6] was inactive. The outcome is “inactive” in assay [7]; “inactive” in the assay with CD40, CD40 (gene 958); “inactive” in assay [8]; “inactive” in assay [9].

Regarding `CNC(=O)Oc1cccc2ccccc12`, the result in [1], in assay [2], in assay [3], in assay [4], in [5] and in [6] was inactive. The result in [7], in assay [8] and in assay [9] was inactive. In the assay with CD40, CD40 (gene 958), the half-maximal activity concentration (AC50) is 20 µM (active).

Regarding `CS(=O)(=O)c1cc(C(F)(F)F)ccc1C(=O)c1cnoc1C1CC1`, the result in [1], in [2], in [3], in assay [4], in assay [5] and in [6] was inactive. The outcome is “inactive” in [7]; “inactive” with CD40, CD40 (gene 958); “inactive” in assay [8]; “inactive” in assay [9].

`O=C(Nc1ccccc1-c1ccc(Cl)cc1)c1cccnc1Cl`: the outcome in assay [1], in assay [2], in assay [3], in assay [4], in assay [6] and in [7] was inactive. The outcome was “inactive” in the assay with CD40, CD40 (gene 958); “inactive” in assay [8]; “inactive” in assay [9]. In addition, the AC50 in [5] is 0.843 µM (active).

`Nc1cnn(-c2ccccc2)c(=O)c1Cl`: the result in assay [1], in [2], in assay [3], in assay [4], in [5] and in assay [6] was inactive. In addition, the outcome in [7] was “inactive”; in the assay with CD40, CD40 (gene 958), “inactive”; in [8], “inactive”; in assay [9] it was “inactive”.

For the compound `COC(=O)NC(=S)Nc1ccccc1NC(=S)NC(=O)OC`, the outcome in assay [1], in [2], in assay [3], in [4], in [5] and in assay [6] was inactive. For the same compound, the outcome was “inactive” in assay [7]; “inactive” in the assay with CD40, CD40 (gene 958); “inactive” in [8]; “inactive” in [9].

`CCNP(=S)(OC)O/C(C)=C/C(=O)OC(C)C` (stereo unspecified): the result in [1], in assay [2], in [3], in assay [4], in assay [6] and in assay [7] was inactive. For the same compound, the outcome was “inactive” with CD40, CD40 (gene 958); “inactive” in assay [8]; “inactive” in assay [9]. For the same compound, the concentration at half-maximal activity (AC50) in assay [5] was 0.733 µM (active).

For the compound `CC1(C)CON(Cc2ccccc2Cl)C1=O`, the result in assay [1], in assay [2], in assay [3], in assay [4], in [5] and in assay [6] was inactive. Besides, the outcome was “inactive” in [7]; “inactive” in the assay with CD40, CD40 (gene 958); “inactive” in assay [8]; “inactive” in [9].

On to `O=C(O)c1c(Cl)ccc2cc(Cl)cnc12`, for which the outcome in assay [1], in [2], in assay [3], in assay [4], in assay [5] and in assay [6] was inactive. Also, the outcome is “inactive” in [7]; “inactive” with CD40, CD40 (gene 958); “inactive” in assay [8]; “inactive” in [9].

Turning to `CCN(CC)C(=O)C(C)Oc1cccc2ccccc12` (stereo unspecified), the result in assay [1], in [2], in assay [3], in [4], in [5] and in assay [6] was inactive. In addition, the outcome was “inactive” in [7]; “inactive” in the assay with CD40, CD40 (gene 958); “inactive” in assay [8]; “inactive” in [9].

In the case of `CSC(=O)c1c(C(F)F)nc(C(F)(F)F)c(C(=O)SC)c1CC(C)C`, the outcome in assay [1], in assay [2], in assay [3], in assay [5], in assay [6] and in assay [7] was inactive. Moreover, the AC50 is 16.3 µM (active) with CD40, CD40 (gene 958) and 5.05 µM (active) in assay [8].
